This assay addresses Solute carrier family 2, facilitated glucose transporter member 1 (Homo sapiens) (UniProt P11166). Nature of the assay: ST_JUDE_LEISH: Cytotoxicity at 2uM final concentration against transgenic Leishmania Mexicana promastigotes LmGLUT1 that are glucose transport deficient and complemented with the human glucose transporter GLUT1. Activity is measured by DNA content using SYBR green in vitro. The class given is functional.
Chain of Solute carrier family 2, facilitated glucose transporter member 1 (Homo sapiens) (P11166 whole entry): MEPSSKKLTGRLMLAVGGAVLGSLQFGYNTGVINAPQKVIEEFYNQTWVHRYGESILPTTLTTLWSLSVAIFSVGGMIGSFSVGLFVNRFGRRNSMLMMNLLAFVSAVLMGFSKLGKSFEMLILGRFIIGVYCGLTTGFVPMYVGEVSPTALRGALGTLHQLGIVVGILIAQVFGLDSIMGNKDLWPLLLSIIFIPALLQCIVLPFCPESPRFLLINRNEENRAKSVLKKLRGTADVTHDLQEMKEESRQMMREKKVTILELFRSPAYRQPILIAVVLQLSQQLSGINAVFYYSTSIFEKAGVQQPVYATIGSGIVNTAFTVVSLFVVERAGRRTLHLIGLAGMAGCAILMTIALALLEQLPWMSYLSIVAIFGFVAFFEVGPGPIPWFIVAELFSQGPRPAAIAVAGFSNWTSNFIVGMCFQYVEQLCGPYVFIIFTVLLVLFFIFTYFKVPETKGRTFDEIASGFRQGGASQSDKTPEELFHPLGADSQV
For `Oc1cc(Nc2ccnc3cc(-c4ccc(CN5CCCCC5)o4)c(Cl)cc23)c(Cl)cc1F`, the inhibition was found to be 1.26%.

`COc1ccc2c(c1)CC(C)(C)NC2CCCCCCCCC1NC(C)(C)Cc2cc(OC)ccc21` (stereo not drawn): the inhibition came to 2.26%.

Take `COc1cccc(C=NN=c2cc(C)[nH]c3ccccc23)c1`: the inhibition stood at 3.57%.

As to `Oc1ccc2ccccc2c1CNC1CCCCCC1`, the inhibition came out at 0.85%.

For the molecule `CCc1cn2c3c(cc(C(=O)N[C@@H](Cc4ccccc4)[C@H](O)CNC4CCOCC4)cc13)N(C(C)C)S(=O)(=O)CC2`, the inhibition was -1.49%.

For the molecule `Oc1cc(Nc2ccnc3ccc(I)cc23)c(F)cc1Cl`, the inhibition is 0.49%.

For the molecule `Cc1cccc2nc(-c3cccc(-c4ccc(NC(=O)c5c[nH]cn5)cc4)c3)[nH]c12`, the inhibition was -0.79%.

In the case of `Cc1cc(N[C@@H](Cc2ccccc2)C(=O)NC2CCCC2)nc(NCCOc2ccccc2)n1`, the inhibition came to 1.41%.

In general, inhibition refers to the change of the read-out against control, counted positive when it falls.
